Results taken from PubChem BioAssay AID720504 (National Center for Advancing Translational Sciences (NCATS), 2013).
The campaign covered roughly 360,000 compounds. About 10,000 (2.8%) were called active. About 4% were inconclusive and are not listed. This is one part of a sample in which actives are shown more often than they occur. Calls come from the whole dose curve; as a rule, active = well fitted inhibition curve with a large enough effect; inconclusive = small, poorly fitted or top-dose-only effect; inactive = flat fitted curve, though single readings scatter.

biological target: Serine/threonine-protein kinase PLK1 (Homo sapiens) (UniProt P53350); assay: qHTS for Inhibitors of PLK1-PDB (polo-like kinase 1 - polo-box domain): Primary Screen; conditions: Plk1 PBD binding of FITC phosphopeptide, fluorescence polarization; note: nearly all actives have a fitted effect of over 65% in size; for max response, negative = inhibition: series mostly up to about 57 µM
% is set by controls: 0 for no effect and ±100 for the full control effect; potency is the fitted concentration of half-maximal effect.

Serine/threonine-protein kinase PLK1 (Homo sapiens), sequence (P53350 whole entry, looked up, the tested form may be a part): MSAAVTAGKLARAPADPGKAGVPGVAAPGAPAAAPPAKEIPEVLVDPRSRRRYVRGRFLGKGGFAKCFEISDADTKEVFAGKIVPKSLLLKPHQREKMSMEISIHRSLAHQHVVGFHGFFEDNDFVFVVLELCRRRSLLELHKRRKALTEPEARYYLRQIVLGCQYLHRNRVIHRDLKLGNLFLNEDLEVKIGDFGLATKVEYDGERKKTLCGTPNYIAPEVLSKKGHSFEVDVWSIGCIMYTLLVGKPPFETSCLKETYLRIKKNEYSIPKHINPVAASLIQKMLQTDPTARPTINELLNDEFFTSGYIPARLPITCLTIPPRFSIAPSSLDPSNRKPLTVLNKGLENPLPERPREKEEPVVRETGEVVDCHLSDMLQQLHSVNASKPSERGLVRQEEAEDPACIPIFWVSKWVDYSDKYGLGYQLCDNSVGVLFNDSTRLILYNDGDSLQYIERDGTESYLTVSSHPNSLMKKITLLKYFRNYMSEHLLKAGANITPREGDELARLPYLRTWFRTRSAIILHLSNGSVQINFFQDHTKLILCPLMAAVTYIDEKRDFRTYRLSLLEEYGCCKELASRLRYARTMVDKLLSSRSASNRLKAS

| SMILES | max response, negative = inhibition | Potency |
| --- | --- | --- |
| CCn1cc(CCC(=O)NCc2ccc(F)cc2)c2ccccc21 | – | 23.8 µM (active) |
| Cc1ccc(CN2CC(N3CCC(Cc4ccccc4)CC3)CS2(=O)=O)cc1 (centres undefined) | -6.9% (inactive) | – |
| Nc1ncnc2c1ncn2[C@@H]1O[C@H](C(=O)NS(=O)(=O)c2c(Cl)nc3sccn23)[C@@H](O)[C@H]1O | -12.2% (inactive) | – |
| O=C(c1ccco1)N1CCN(C(=O)C2CC(c3ccc(Cl)c(Cl)c3)=NO2)CC1 (centres undefined) | -17% (inactive) | – |
| Cc1[nH]c2ccccc2c1C(=O)CN1CCCC(C)C1 (centres undefined) | -2.14% (inactive) | – |
| CCCCc1nnc(NC(=O)CSc2nc(C)cc(=O)[nH]2)s1 | -4.5% (inactive) | – |
| CCCNC(=O)C1(C)CCCN(C(=O)c2oc3ccccc3c2C)C1 (centres undefined) | -5.78% (inactive) | – |
| CCNC(=O)C1CCCN(C(=O)c2ccc(OC)cc2OC)CC1 (centres undefined) | -11.4% (inactive) | – |
| COc1cc(/C=C/C(=O)OCC(=O)NC(=O)NCc2ccccc2)ccc1OCC#N | -6.76% (inactive) | – |
| COc1ccc(N2CCN(C(=S)Nc3ccc(S(N)(=O)=O)cc3)CC2)cc1 | – | 13.4 µM (active) |
| COc1ccc(CN(C)C(=O)Cc2ccsc2)c(OC)c1OC | -14.4% (inactive) | – |
| C/C(=N\Nc1cccc(C(=O)O)c1)c1ccc2c(c1)Nc1ccccc1S2 | – | 26.7 µM (active) |
| CCCc1nc2c3ccccc3ccn2c1Cc1ccccc1C(F)(F)F | -6.42% (inactive) | – |
| Cc1nc(SCC(=O)N2CC(=O)Nc3ccccc32)c2c(C)c(C)sc2n1 | -1.22% (inactive) | – |
| Cc1ccc(-c2cnc(C(O)c3cc(Cl)cc(Cl)c3)[nH]2)cc1 (centres undefined) | 5.64% (inactive) | – |
| O=C(NCc1cccnc1)c1cc(C2CCCN(C(=O)C3CCCCC3)C2)on1 (centres undefined) | 0.902% (inactive) | – |
| COc1ccc(COC[C@H](CC(C)C)N2CCN(C(=O)c3cccc(C(F)(F)F)c3)CCC2=O)cc1 | -20.7% (inactive) | – |
| COC(=O)c1c(NC(C)=O)sc(C(=O)Nc2ccccc2OC)c1C | – | 21.2 µM (active) |
| CC(c1ccco1)N(C(=O)Nc1ccccc1)C1CCCCC1 (centres undefined) | -2.64% (inactive) | – |
| N#CC1=C(N)Oc2n[nH]c(CSc3ccccc3)c2C12C(=O)Nc1ccccc12 (centres undefined) | -12.8% (inactive) | – |
| COc1ccc(/C=C(\C#N)C(=O)OCC(=O)N(C)C2CCS(=O)(=O)C2)cc1 (centres undefined) | -10.5% (inactive) | – |
| CCc1nc2c(OCCOc3ccccc3)cccn2c1N(C=O)Cc1ccc(OC)cc1 | -6.91% (inactive) | – |
| O=C(NCc1ccc(F)cc1F)[C@@H]1CCCN1C(=O)[C@@H]1CCCN1C(=O)c1cccc(Cl)c1 | -3.81% (inactive) | – |

| SMILES | max response, negative = inhibition | Potency |
| --- | --- | --- |
| CC(=O)c1c(C)c[nH]c1C | – | 3.36 µM (active) |
| Cc1ccccc1S(=O)(=O)N1[C@@H](c2cccc(Cl)c2)C(C(=O)OC(C)(C)C)=CC[C@H]1c1ccc(Cl)cc1 | -12.6% (inactive) | – |
| Nc1cc(N)nc(SCC(=O)Nc2cccc(S(=O)(=O)N3CCCCC3)c2)n1 | -3.4% (inactive) | – |
| Cc1cccc(CNC(=O)c2sc(=O)n(Cc3ccccc3C)c2C)c1 | -6.16% (inactive) | – |
| Cc1ccc(-c2nc3c(Cl)cc(C(F)(F)F)cn3c2Cc2cccc(Cl)c2)cc1 | 4.46% (inactive) | – |
| CCCCCCN1CCN(C2CN(Cc3cn(Cc4ccc(F)cc4)nn3)S(=O)(=O)C2)CC1 (centres undefined) | 3.67% (inactive) | – |
| Cc1ccc(-n2c(C)cc(C(=O)CSc3nnc4ccccn34)c2C)cc1 | -3.52% (inactive) | – |
| CCOC(=O)CSc1nc(C)c(Oc2ccc(Cl)cc2Cl)c(=O)[nH]1 | -19.2% (inactive) | – |
| O=c1[nH]n2c(-c3ccccc3)nc(O)c2c2ccccc12 | -5.86% (inactive) | – |
| Cc1onc(-c2ccccc2)c1-c1nnc(COC(=O)c2ccc(N(C)C)cc2)o1 | 5.92% (inactive) | – |
| Cc1ccc(NC(=O)Cn2c(C)csc2=O)cc1 | -1.66% (inactive) | – |
| CC(=O)c1sc(N/N=C/c2ccc(C(C)C)cc2)nc1C | 11.6% (inactive) | – |
| O=C(Nc1cc(Br)ccc1F)c1nc[nH]c1C(=O)NCc1ccccc1 | -13.2% (inactive) | – |
| COCCNC(=S)Nc1cc(S(=O)(=O)N2CCOCC2)ccc1N1CCCCC1 | – | 2.99 µM (active) |
| COc1ccc(N(CC(=O)NCC2CCCO2)C(=O)CCC(=O)Nc2nccs2)c(OC)c1 (centres undefined) | -9.55% (inactive) | – |
| CCN1C(=O)[C@H]2[C@@H](c3ccc(C(F)(F)F)cc3)N[C@]3(CCCN(Cc4ccc(Br)cc4)C3=O)[C@H]2C1=O | -8.24% (inactive) | – |
| O=S1(=O)CC(N2CCN(CCO)CC2)CN1C1CCCC1 (centres undefined) | 3.7% (inactive) | – |
| Cc1nc2c(OCc3ccc(Cl)cc3Cl)cccn2c1N(C)CC1CC1 | -13% (inactive) | – |
| CCCNC(=O)C1(C)CCN(C(=O)c2ccc(F)cc2Cl)C1 (centres undefined) | -7.53% (inactive) | – |
| Cc1ccc(C(=O)N2CCCc3ccccc32)c(Cl)c1 | 3.98% (inactive) | – |
| CCOC(=O)c1c(N)sc2c1CCCC2=O | -6.68% (inactive) | – |
| NNC(=O)c1cnn(-c2ccccc2)c1C(F)(F)F | -2.55% (inactive) | – |
| Cc1csc(NC(=O)Nc2ccccc2[N+](=O)[O-])n1 | 3.11% (inactive) | – |

| SMILES | max response, negative = inhibition | Potency |
| --- | --- | --- |
| Cc1cccc(N2CCN(C(=O)c3ccccc3NC(=O)C3CCCCC3C(=O)O)CC2)c1 (centres undefined) | -5.42% (inactive) | – |
| COc1ccc(NC(=O)C(c2ccncc2)n2c(=O)c(-c3cc4ccccc4[nH]3)nc3ccccc32)cc1 (centres undefined) | 12.4% (inactive) | – |
| COc1ccc2c(c1)C(=C(C#N)C#N)C(=O)N2CCc1ccccc1 | – | 2.67 µM (active) |
| CN(Cc1ccccc1)C(=O)[C@@H]1CCCN1C(=O)[C@@H]1CCCN1C(=O)c1c(F)cccc1F | -9.51% (inactive) | – |
| CCOc1cccc(/C=N/N2C(=O)CSC2=S)c1O | – | 11.9 µM (active) |
| COC(=O)c1ccc2nc(-c3ccc(Cl)cc3)c(Cc3cccc(F)c3)n2c1 | 1.38% (inactive) | – |
| CCOC(=O)C1=CC[C@@H](c2ccccc2)N(S(=O)(=O)c2ccc(C)cc2)[C@H]1c1ccc(CC)cc1 | -1.73% (inactive) | – |
| CCc1nnc(NS(=O)(=O)c2ccc(NC(=O)c3cccc(OC(F)(F)C(F)F)c3)cc2)s1 | -23.6% (inactive) | – |
| O=C(Nc1ccccc1-c1ccccc1)c1cccs1 | – | 4.23 µM (active) |
| CCOC(=O)C1CCCN(C(=O)c2ccc(C)c(F)c2)CC1 (centres undefined) | -7.52% (inactive) | – |
| CC1CCN(C(=O)CSc2nnc(-c3ccco3)n2N)CC1 | -0.744% (inactive) | – |
| CCCCCCN1CCN(C2CN(Cc3cn(CCCCCC)nn3)S(=O)(=O)C2)CC1 (centres undefined) | 6.53% (inactive) | – |
| COc1ccc(N2C(=O)CNC2=S)cc1 | 0.339% (inactive) | – |
| CCC(C)C(CO)NC(=O)/C=C/[C@H]1O[C@@H](n2cnc3c(NC(=O)c4ccccc4)ncnc32)[C@H](O)[C@@H]1O (some centres undefined) | -12% (inactive) | – |
| COc1ccc(NC(=O)/C(C#N)=C\c2cc(OC)c(OCc3ccc(C(=O)O)cc3)cc2Br)cc1 | – | 10.6 µM (active) |
| CC(C)(C)c1ccc(S(=O)(=O)NC(=O)C2(C)CCN2C(=O)CC2CC2)cc1 (centres undefined) | -12% (inactive) | – |
| Cc1c(NC(=O)CSc2nnc(-c3cccnc3)n2N)c(=O)n(-c2ccccc2)n1C | -7.37% (inactive) | – |
| O=C(Cn1nnc(N2CCCCC2)n1)c1ccc(Cl)c(Cl)c1 | -14.1% (inactive) | – |
| COc1cc(NC(=S)N2CCCC(C)C2)c(OC)cc1Cl (centres undefined) | – | 18.9 µM (active) |
| Cc1cc(C(=O)CC#N)c(C)n1-c1c(C)n(C)n(-c2ccccc2)c1=O | – | 21.2 µM (active) |
| COc1cccc(-c2nc(CS(=O)(=O)CC(=O)NCCc3ccc(OC)c(OC)c3)c(C)o2)c1 | – | 18.9 µM (active) |
| CCOc1ccc(CCN2C(=S)N([C@@H](CC(C)C)CN3CCC[C@@H]3CN3C(=S)NC[C@@H]3Cc3ccc(O)cc3)C[C@@H]2Cc2ccc(O)cc2)cc1 | 5.13% (inactive) | – |
| CC(C)(C)CC(=O)Nc1nc(C(N)Cc2ccc(C(F)(F)F)cc2)cs1 (centres undefined) | -8.43% (inactive) | – |

| SMILES | max response, negative = inhibition | Potency |
| --- | --- | --- |
| O=C(c1cccs1)N1C[C@H](n2cc(C3CC3)nn2)[C@@H](O)C[C@@H]1c1ccccc1 | 0.263% (inactive) | – |
| CN1CCN(c2ccc3c(c2)OC[C@H](Cc2ccccc2)NS3(=O)=O)CC1 | 0.181% (inactive) | – |
| O=C(NC(=S)Nc1ccccc1C(=O)O)c1ccc(-c2ccc(Br)cc2)o1 | – | 13.4 µM (active) |
| NS(=O)(=O)c1ccc(CCNC(=O)CN2C(=O)c3ccccc3S2(=O)=O)cc1 | -4.84% (inactive) | – |
| O=C(O)c1ccccc1N=N/C(=N/Nc1cc(S(=O)(=O)O)ccc1O)c1ccccc1 | – | 16.8 µM (active) |
| O=C(CN1CCN(Cc2ccccc2)CC1)NC(c1ccccc1)c1ccccc1 | -13.1% (inactive) | – |
| COc1cc(CNc2ncnc3c2ncn3[C@H]2CN(Cc3cccs3)C[C@@H](CO)O2)cc(OC)c1OC | -6.55% (inactive) | – |
| O=C(COc1ccc(Br)cc1)OCC(=O)c1ccc[nH]1 | -8.67% (inactive) | – |
| Cc1cccc(CN2CCN(C3CN(Cc4cn(Cc5ccccc5F)nn4)S(=O)(=O)C3)CC2)c1 (centres undefined) | 3.36% (inactive) | – |
| CCn1c(SCC(=O)Nc2sc(C)c(C)c2C#N)nnc1C1CC1 | -26.7% (inactive) | – |
| CC(=O)N1c2ccc(S(=O)(=O)N(C)CC(=O)N(C)Cc3ccccc3)cc2CC1C (centres undefined) | 5.96% (inactive) | – |
| O=C(CSc1nc2ccccc2o1)N1CCN(c2ccccc2)CC1 | -6.93% (inactive) | – |
| Nc1ccc(C(=O)Nc2ccccc2N)cc1 | -11.6% (inactive) | – |
| OC(c1ccccc1)(c1ccccc1)C1CCN(CCCOc2ccccc2)CC1 | 0.305% (inactive) | – |
| COc1ccc(Nc2nc(-c3cccnc3)nc3ccccc23)cn1 | – | 21.2 µM (active) |
| CCOc1cc(/C=N/NC(=O)c2ccncc2)cc(Br)c1O | -2.72% (inactive) | – |
| COc1ccc(S(=O)(=O)NC(=O)C2(C)CCN2C(=O)COc2ccc(Cl)cc2)cc1 (centres undefined) | -3.35% (inactive) | – |
| CC1(C(=O)NCc2ccc3c(c2)OCO3)CCN1C(=O)Cc1cccs1 (centres undefined) | 10.1% (inactive) | – |
| CN(Cc1ccccc1F)c1cc2c(c3c1ccn3C)C1CCC2O1 (centres undefined) | -4.37% (inactive) | – |
| NC(CSC(c1ccccc1)(c1ccccc1)c1ccc(-c2ccccc2)cc1)C(=O)O (centres undefined) | -12.6% (inactive) | – |
